Hits are enriched below; roughly 1.1% of the tested compounds scored in any of these assays.
VLA-4 inh – inhibition in human VLA-4 binding assay, primary screen, VLA-4 allosteric modulator project, MLPCN library, flow cytometry, VLA-4 expressing cells; AID 2557, 2010; Integrin alpha-4 (Homo sapiens), P13612; inhibition, % (about 7 µM as worked out from the volumes in the protocol); 330,000 tested, 0.2% active; ligand binding flow cytometry; in the data active = inhibition above about 50%
MEP2-GFP yeast – modulators of MEP2-GFP levels in yeast, primary screen, S. cerevisiae, multiplex flow cytometry, MLPCN library | 330,000 tested, 0.51% active | GFP response vs DMSO, % at 10 µM | AID 2016, 2009 | S. cerevisiae MEP2-GFP strain, 3 h; 100% = DMSO control level;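 active = GFP response versus DMSO above a set limit, roughly screen mean plus 3 SD, cut at about 180% in these data; inconclusive = fewer than 70 cells counted for a yeast strain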;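 also: median GFP fluorescence of the barcode-gated MEP2-GFP cells per well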
CIT2-GFP yeast – modulators of CIT2-GFP expression in yeast, primary screen, S. cerevisiae, GFP fusion, multiplex flow cytometry, MLPCN library; S. cerevisiae CIT2-GFP strain, 3 h; 100 means same as DMSO wells; GFP response vs DMSO, % at 10 µM; 320,000 tested, 0.065% active; AID 2029, 2009;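 active = GFP response relative to DMSO above a set limit, near the screen mean plus 3 SD, cut at about 150% in these data; inconclusive = Fewer than 70 cells measured for a yeast strain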;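 also: ratio of well median GFP fluorescence to mean of DMSO wells on the plate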
RPL19A-GFP yeast – RPL19A-GFP expression modulators in yeast, primary screen, cell-based, S. cerevisiae, multiplex flow cytometry, MLPCN | S. cerevisiae RPL19A-GFP strain, 3 h; hits give low values | percent response vs DMSO, % at 10 µM | 330,000 tested, 0.3% active | AID 2025, 2009;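 active = percent response vs DMSO below 50%; inconclusive = fewer than 70 events counted for the yeast strain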;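 also: median channel GFP fluorescence of the barcoded RPL19A-GFP strain; lower means less RPL19A-GFP as with rapamycin TOR inhibition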
LAP4-GFP MLPCN – modulators of LAP4-GFP expression in yeast, primary screen, S. cerevisiae, multiplex flow cytometry, MLPCN library | 3 h; median GFP as percent of DMSO wells | 320,000 tested, 0.34% active | GFP response vs DMSO, % at 10 µM | AID 2023, 2009;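 active = GFP response vs DMSO above a set limit, about the screen mean plus 3 SD, cut at about 150% in these data; inconclusive = under 70 cell events counted for the yeast strain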
AGP1 TOR yeast – modulators of AGP1-GFP expression in yeast TOR pathway, primary screen, cell-based, multiplex flow cytometry, S. cerevisiae, MLPCN library; GFP response vs DMSO, % at 10 µM; 320,000 tested, 0.02% active; 3 h; GFP as percent of DMSO wells;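 active = GFP response relative to DMSO above a set limit, near screen average plus 3 SD, cut at about 150% in these data; inconclusive = fewer than 70 cells counted for the yeast strain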;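 also: median GFP channel fluorescence of the gated AGP1 strain per well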
Numbers stand for hits; n = inactive; u = inconclusive; x = no result given; [ ] = another dose, or the depositor's remark.

SMILES	VLA-4 inh	MEP2-GFP yeast	CIT2-GFP yeast	RPL19A-GFP yeast	LAP4-GFP MLPCN	AGP1 TOR yeast
CCOC(=O)N/C(N)=N/c1nc2ccccc2s1	n	n	n	n	167.7	n
CC(=O)Nc1ccccc1	n	n	n	n	n	n
CC[C@@]1(C(=O)OC)N[C@H](CN(C)S(=O)(=O)c2ccccc2)[C@@H]2C(=O)N(C)C(=O)[C@@H]21	n	n	n	n	n	n
CCOc1ccc(N/C(SC)=C(/C#N)C(N)=O)cc1	n	n	n	n	n	n
Nc1nc(-c2ccccc2)c(C(=O)Nc2ccccc2)s1	n	u	u	16[may fluoresce violet]	n	u
COC(=O)c1[nH]c2ccc(Br)cc2c1NC(=O)CN1CCN(C2CCCCC2)CC1	n	281[may fluoresce violet]	u	17[may fluoresce violet]	n	n
CCOc1cc2[nH]c(=S)n(CCCCC(=O)NCc3ccco3)c(=O)c2cc1OCC	n	n	n	n	n	n
CCc1oc2ccccc2c1C(=O)CCN1CCCCC1	n	n	n	n	153.9	n
COc1ccc(C2Nc3ccc4ccccc4c3-c3c2c(=O)oc2ccccc32)cc1 (centres undefined)	n	n	n	n	n	n
CC(=O)Nc1ccc(S(=O)(=O)NNC(=O)CCC(=O)Nc2cc(C)ccc2C)cc1	n	n	n	n	n	n
Cc1cccc(N=c2c([N+](=O)[O-])nn(-c3ccc(Cl)cc3)n2O)c1	n	n	n	n	154	n
CC(=O)c1ccc(CCCCCCCCCC(=O)O)s1	n	n	n	n	152.9	n
COc1ccc(NC(=S)NCCN2CCOCC2)cc1	n	419[may fluoresce violet]	u	19[may fluoresce violet]	n	u
CCOc1ccc(S(=O)(=O)n2ccnc2C)cc1	n	n	n	n	n	153
Cc1cccc(NS(=O)(=O)c2cccc3nonc23)c1	n	n	n	n	n	n
O=C1NC[C@@H](c2ccccc2)OC(=O)[C@@H](Cc2ccc(F)cc2)CC/C=C/C[C@H]1CC(=O)N(CCO)Cc1ccccc1	n	n	n	n	n	n
CCOC(=O)c1[nH]cnc1C(=O)Nc1ccc([N+](=O)[O-])cc1	n	761[may fluoresce violet]	u	33[may fluoresce violet]	n	u
Cc1cc(C)nc(NC(=O)c2ccc(Cl)cc2)n1	n	n	n	n	n	n
CCc1cccc(N=c2c([N+](=O)[O-])nn(-c3ccc(Cl)cc3)n2O)c1	n	n	n	n	n	n
Cc1cc(C)c2c(N=NN3CCCCC3)[nH]nc2n1	n	n	169	n	n	n
O=C1C(=O)c2ccc(-c3ccccc3)cc2-c2ccccc21	n	n	n	n	158	n
CC1(C)CC(=O)C(C(C2=C(O)CC(C)(C)CC2=O)c2cccs2)C(=O)C1 (centres undefined)	n	185.1	n	n	n	n
CC(/C=C/C(=O)c1ccc(C)cc1)=C\c1ccccc1	n	n	n	n	n	n
CN1CCN(c2nc(-c3ccccc3)c3cc(Cl)ccc3n2)CC1	n	n	n	n	n	n
Nc1ccc2c(c1)C(=O)c1ccccc1-2	n	n	n	n	n	n
SMILES	VLA-4 inh	MEP2-GFP yeast	CIT2-GFP yeast	RPL19A-GFP yeast	LAP4-GFP MLPCN	AGP1 TOR yeast
O=C(NCc1ccccc1)c1ccc2nc(N3CCOCC3)sc2c1	n	n	n	n	n	n
CCOc1ccc(NC(=O)C2CCCN(c3c(CC)c(C)nc4ncnn34)C2)cc1 (centres undefined)	n	214.2[may fluoresce violet]	u	n	n	n
Cn1nc(C(C)(C)C)c([N+](=O)[O-])c1C(=O)N1CCOCC1	n	231[may fluoresce violet]	u	48[may fluoresce violet]	n	u
CCOc1ccc(N2C(=O)CC(N(CCc3ccc(S(N)(=O)=O)cc3)C(C)=O)C2=O)cc1 (centres undefined)	n	n	n	n	n	n
Cc1ccc(S(=O)(=O)NNC(=O)c2cc3cc4ccccc4nc3s2)cc1	n	597.6[may fluoresce violet]	u	44.6[may fluoresce violet]	n	n
CCN1CCN(Cc2ccc(NC(=O)c3ccc(C)c(NC(=O)c4nccn4C)c3)cc2C(F)(F)F)CC1	n	n	n	n	n	n
Cc1ccc(CC2CC(=O)N(Cc3ccco3)C2=O)cc1 (centres undefined)	n	n	n	n	191	n
